Source: PubChem (National Center for Advancing Translational Sciences (NCATS))
Shown are actives, neighbours in structure and some others; about 13% of the full set was active somewhere.
4MU fluor – compound fluoresces in the 4-MU spectral region; compound autofluorescence, 340/450 nm, 4-MU equivalents; stronger effect = higher value; 59,000 compounds, 11% hits; AID 589; max dye-equivalent concentration, M; in the data active means max dye-equivalent concentration above about 10 nM; inconclusive means mostly about 1.1 nM to 9.6 nM
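Compounds in 100 mM Tris, pH 8.0, sat 15 min at room temperature before fluorescence was read at 340 nm excitation/450 nm emission; a per-plate six-point 4-MU standard curve converted signals to dye-equivalent concentration at each compound concentration.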
AID923 – qHTS Assay for Allosteric/Competitive Inhibitors of Caspase-1: Spectroscopic Profiling in AFC Spectral Region; compound fluorescence, AFC spectral region (405/520 nm); Potency, µM (top dose mostly 57.5 µM), actives largely listed as activators; 75,000 compounds, 1.1% hits
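Compound autofluorescence profiled at 405 nm ex/520 nm em during kinetic caspase 1 run (50 nM enzyme, 5 uM Ac-WEHD-AFC, HEPES pH 7.5, 10 mM DTT). Titration up to 57 uM; baseline from regression intercept, normalized to AFC standard curve.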
HSD17B inhib – blocks hydroxysteroid 17-beta dehydrogenase activity; recombinant HSD17B10, NADH fluorescence kinetic; Potency, µM (titrated, usually from 57.1 µM), hits mostly inhibitors; 75,000 compounds, 7.6% hits; AID 893;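 further: the protocol describes HADH2 (HSD17B10) and not the HSD17B4 of the title; nearly all actives have a fitted effect of over 70% in size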
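His-tagged E. coli-expressed HADH2 at 20 nM in 100 mM Tris-HCl pH 9.0 with 0.01 % Tween-20, preincubated 15 min with compound at room temperature. Reaction with 1 mM NAD+ and 90 uM beta-hydroxybutyryl coenzyme A; NADH fluorescence (360/450 nm) read kinetically over 4 min, last minus first point.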
A350 autofl – compound fluoresces in the Alexa 350 spectral region; Compound autofluorescence, 340/450 nm, Alexa 350 dye-equivalents; stronger effect = higher value; max dye-equivalent concentration, M; 59,000 compounds, 11% hits; in the data active means max dye-equivalent concentration above about 10 nM; inconclusive means mostly about 1.1 nM to 9.6 nM
GBA activity – alters purified human glucocerebrosidase activity. 48,000 compounds, 1.1% hits. purified enzyme, resorufin glucoside fluorescence (screen aimed at inhibitors), 20 min. Potency, µM. AID 360. P04062; in the data active means potency below about 15 µM; inconclusive means mostly about 16 µM to 33 µM;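 further: the screen sought inhibitors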
Target sequence (P04062 whole entry, looked up): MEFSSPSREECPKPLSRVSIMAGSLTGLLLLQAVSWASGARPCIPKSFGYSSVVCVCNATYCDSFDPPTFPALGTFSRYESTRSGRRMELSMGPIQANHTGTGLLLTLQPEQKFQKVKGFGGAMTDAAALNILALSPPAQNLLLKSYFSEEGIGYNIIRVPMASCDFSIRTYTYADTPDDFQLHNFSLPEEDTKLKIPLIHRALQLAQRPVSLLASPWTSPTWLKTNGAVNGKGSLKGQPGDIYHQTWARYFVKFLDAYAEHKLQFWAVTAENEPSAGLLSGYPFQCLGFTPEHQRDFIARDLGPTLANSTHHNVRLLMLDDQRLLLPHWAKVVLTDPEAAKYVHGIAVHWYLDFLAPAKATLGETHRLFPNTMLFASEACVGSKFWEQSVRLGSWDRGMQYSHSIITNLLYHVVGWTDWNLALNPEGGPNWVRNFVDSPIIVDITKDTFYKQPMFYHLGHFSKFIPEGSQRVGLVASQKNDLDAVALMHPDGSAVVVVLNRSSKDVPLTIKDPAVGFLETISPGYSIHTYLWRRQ
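Compounds titrated against 0.2 nM normal enzyme, 30 uM resorufin beta-D-glucopyranoside substrate, citrate/phosphate buffer with taurocholate and tween-20, pH 5.9. Reaction ran 20 min at room temperature; fluorescence (Ex 548/Em 600) gave AC50.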
HADH2 inh – HADH2 (human) dehydrogenase inhibition; Q99714; recombinant HADH2, NADH fluorescence, beta-hydroxybutyryl-CoA; Potency, µM (doses to about 57.1 µM), usual class: inhibitors; 73,000 compounds, 3.4% hits; AID 886; further: nearly all actives have a fitted effect of over 60% in size
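Activity measured as NADH fluorescence gain (360/450 nm), taken as the change between first and last reads of a 4-min kinetic run. Conditions: pH 9.0 Tris buffer, 20 nM E. coli-expressed His-tagged enzyme, 1 mM NAD+, 90 uM beta-hydroxybutyryl-CoA; 15-min compound preincubation.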
Hits are given with their value; – = inactive; ? = inconclusive; · = no result shown; [ ] = dose if it differs, or a comment. Unless noted, the call rests on the fitted dose curve; in most records, active means well fitted curve in the direction sought with a large enough effect; inconclusive means small, poorly fitted or top-dose-only effect, or another doubt; inactive means no such curve, though single readings can be large; an effect the other way counts as inactive or inconclusive.

SMILES	4MU fluor	AID923	HSD17B inhib	A350 autofl	GBA activity	HADH2 inh
CCOC(=O)N1CCN(C(=O)c2cn(CC(C)C)c(=O)c3c2c2ccccc2n3C)CC1	5.51e-07M	–	25.1µM	5.78e-07M	–	25.1µM
O=c1nc2n(c3c1oc1ccccc13)Cc1ccccc1-2	–	–	4µM	–	?	?
Cc1ccc(-n2ncc3c(Nc4c(C)n(C)n(-c5ccccc5)c4=O)ncnc32)c(C)c1	–	–	–	–	–	–
COCC(=O)NC(c1ccccc1)c1ccccc1	–	–	–	–	–	–
COC(=O)C(C(C)=O)C(=O)C(Cc1ccccc1)NC(=O)OCc1ccccc1 (configuration not stated)	·	–[11.5 µM]	–[11.4 µM]	·	·	–[11.4 µM]
Cc1cccc(Nc2ncnc3nc[nH]c23)c1C	·	–	–	·	·	–
CCCCCC(=O)Nc1ccc(N2CCN(CC)CC2)c(Cl)c1	–	–	–	–	0.7	–
CCOC(=O)c1[nH]c2ccc(OC)cc2c1NC(=O)CN1CCC2(CC1)OCCO2	1.6e-07M	–	25µM	6.2e-08M	–	?
CCC(Sc1ncccc1C(=O)OCCN1CCCC1=O)C(=O)NCc1ccco1 (configuration not stated)	1.5e-08M	–	–	1.9e-08M	–	?
CCOc1ccccc1N(C(=O)c1snc(C(N)=O)c1N)C(C(=O)NCCC(C)C)c1ccco1 (configuration not stated)	2e-07M	–	32µM	1.7e-07M	–	–
Nc1nc2n[nH]nc2c(=O)[nH]1	1.56e-08M	–	–	1.49e-08M	·	–
O=C(Oc1ccccc1OC(=O)N1CCOCC1)N1CCOCC1	?	–	–	?	–	–
COc1ccc(N2CCN(C(=O)c3cn(C)c(=O)c4c3c3ccccc3n4C)CC2)cc1	2.45e-08M	–	–	2.55e-08M	–	–
CCOC(=O)N1CCN(c2c(N3CCN(c4ccccc4OC)CC3)c(=O)c2=O)CC1	·	–	–	·	·	–
COc1ccc(S(=O)(=O)N2CCCCC2C(=O)O)cc1OC (configuration not stated)	–	–	–	–	–	–
COc1cc2cc(CN(CCO)S(=O)(=O)c3ccccc3Cl)c(=O)[nH]c2cc1OC	2.6e-07M	–	25µM	3.3e-07M	–	–
Cc1nc2nc[nH]n2c(=O)c1NC(=O)CC12CC3CC(CC(C3)C1)C2	–	–	–	–	–	–
Cc1nn2c(N)csc2nc1=O	1.15e-08M	–	–	1.67e-08M	–	?
COc1ccc(O)c(C(=O)c2cnn(C(=O)c3cc(C)oc3C)c2)c1	?	–	–	1.2e-08M	–	–
CCOC(=O)CC(=O)CSc1nc2ccc(C)cc2cc1C#N	–	–	?	?	13	?
N=c1c[n+](N2CCOCC2)[n-]o1	–	–	13µM	–	·	?
O=C(O)C1CCCN1S(=O)(=O)c1ccc2[nH]c(=O)c(=O)[nH]c2c1 (configuration not stated)	–	–	32µM	–	–	?
CCCC(=O)Nc1cc(C)c(NC(=O)Cc2ccccc2)cn1	–	–	–	?	–	–
Cc1nc2cc(C(=O)O)ccc2s1	–	–	–	–	–	–
CCOC(=O)c1[nH]c2ccc(OC)cc2c1NC(=O)c1nonc1C	–	–	–	?	·	–
SMILES	4MU fluor	AID923	HSD17B inhib	A350 autofl	GBA activity	HADH2 inh
CCOC(=O)CCc1c(C)c2ccc(OCC(=O)OC(C)C)cc2oc1=O	?	–	25µM	?	–	–
COc1cc(C(=O)OCC(=O)N(C)Cc2ccccc2)cc(OC)c1OC	–	–	–	–	–	–
COc1c(C)cc(Br)cc1C(=O)Nc1cccc(-c2nc3ncccc3o2)c1	·	–	–	·	·	–
Cc1csc(SCCn2c(N3CCOCC3)nc3c2c(=O)[nH]c(=O)n3C)n1	·	–	–	·	·	–
COc1ccc2c(c1)Cc1sc(NC(=O)c3cccs3)nc1-2	?	–	?	?	–	?
O=C(O)c1ccc(Nc2ccnc3cc(Cl)ccc23)cc1O	–	–[11.5 µM]	–[11.4 µM]	–	·	–[11.4 µM]
COc1ccccc1CNc1ccnc(-c2ccc3c(c2)OCO3)n1	–	–	?	–	·	–
CCc1ccccc1NS(=O)(=O)c1ccc2[nH]cc(C(=O)NCC3CCCO3)c(=O)c2c1 (configuration not stated)	?	–	25µM	?	?	–
CC(=O)c1sc(NC(=O)CN2C(=O)CCC2=O)nc1C	1.04e-08M	–	–	1.29e-08M	–	–
COc1cc(C2CC(=O)N3CN(c4ccccc4C)CSC3=C2C#N)cc(OC)c1OC (configuration not stated)	–	–	?	–	–	?
N#Cc1cnc(SCC(=O)Nc2ccccc2C(F)(F)F)nc1N	1e-08M	–	–	1.1e-08M	–	–
O=C1Nc2ccccc2C1=Nc1ccc(S(=O)(=O)Nc2nccs2)cc1	–	–[11.5 µM]	–[11.4 µM]	–	·	–[11.4 µM]
COCCn1c(C)cc(C(=O)COC(=O)c2cc3c(s2)CCC3)c1C	–	–	25.1µM	–	–	–
O=C(OCC#CCSc1nnc(-c2ccccc2)o1)c1cccs1	–	·	·	–	·	·
CCCC(=O)Nc1cccc(-c2nc3cc(C)c(C)cc3o2)c1	·	–	25µM	·	·	–[11.4 µM]
Cc1cccc(CNc2ncnc3ccc(-c4ccccc4C#N)cc23)c1	–	–	25µM	–	·	–
CN(C)c1ccc(-c2nn3c(-c4ccc(Cl)cc4)nnc3s2)cc1	2e-08M	·	·	2.4e-08M	·	·
CN(C)CCCn1c2c3ccccc3ccc2c2oc(=O)c3ccccc3c21	3.1e-08M	–[11.5 µM]	?	3.8e-08M	·	–[11.4 µM]
Cc1nnc(Oc2ccccc2)c2ccccc12	1.5e-08M	–	–	?	–	–
